Measurements reported in PubChem BioAssay (NCI).
This is part of a sample that, as a whole, favours compounds with a hit. Of some 79,000 tested, about 15% had one in any assay. A number with no mark means an inactive call. Active and inactive are the calls of the source. Rule as the data show it: active = growth inhibition above about 70%; inactive = the rest. Where a SMILES comes first, the peptide text is derived from it. Bridges are numbered along the chain shown (N, C = ends). Roman numbers before positions name the chains, in order. [ ]: non-standard residue; d: D form. The star is where a group is joined. ξ: configuration not given here. ξPhe(4-N(CH2CH2Cl)2) = NC(Cc1ccc(N(CCCl)CCCl)cc1)C(=O)O; Quinoxaline2carbonyl = O=C(c1cnc2ccccc2n1)*; NMeV = CN[CH](C(=O)O)C(C)C; NMeC = CN[CH](CS)C(=O)O

Columns and labels:
[1] = NCI Yeast Anticancer Drug Screen. Data for the rad50 strain (AID 155);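 also: 0% = growth of vehicle-only cultures of the same strain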; conditions: S. cerevisiae rad50 strain growth inhibition; at 50.0 µM; active compounds read high
Summary of the method: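 DNA repair mutant yeast, compound exposure, growth read-out; inhibition is taken relative to vehicle.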

[2] = NCI Yeast Anticancer Drug Screen. Data for the mec2-1 strain (AID 157); conditions: S. cerevisiae mec2-1 strain, at 50.0 µM, active compounds read high
Summary of the method: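 Cells of the genetically defined mec2-1 yeast strain are incubated with test compound. Inhibition of growth is calculated against vehicle-treated controls.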

[3] = NCI Yeast Anticancer Drug Screen. Data for the sgs1 mgt1 strain (AID 161);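 also: 0% = growth of cultures given vehicle only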; conditions: S. cerevisiae sgs1 mgt1 strain, at 50.0 µM, active compounds read high
Summary of the method: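 Genetically altered yeast, compound exposure, growth inhibition relative to vehicle.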

[4] = NCI Yeast Anticancer Drug Screen. Data for the cln2 rad14 strain (AID 165);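 also: 0% = growth equal to vehicle treated cultures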; conditions: S. cerevisiae cln2 rad14 strain, at 50.0 µM, active compounds read high
Summary of the method: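 The screen exposed genetically defined yeast (cln2 rad14) to test compounds and scored growth inhibition relative to vehicle-treated controls.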

[5] = NCI Yeast Anticancer Drug Screen. Data for the bub3 strain (AID 167); conditions: S. cerevisiae bub3 mutant strain, at 50.0 µM, active compounds read high
Summary of the method: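 In this screen, a yeast mutant lacking normal mitotic checkpoint function is challenged with compound. Relative growth versus vehicle gives the inhibition value.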

[6] = NCI Yeast Anticancer Drug Screen. Data for the mlh1 rad18 strain (AID 175); conditions: S. cerevisiae mlh1 rad18 strain growth inhibition; at 50.0 µM; active compounds read high
Summary of the method: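 Compound-treated yeast growth, normalised to vehicle controls. Strain bears defined DNA repair mutations.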

| Compound | growth inhibition [1] | growth inhibition [2] | growth inhibition [3] | growth inhibition [4] | growth inhibition [5] | growth inhibition [6] |
| --- | --- | --- | --- | --- | --- | --- |
| CCN(CC)C(=S)[S][Pb]([CH2]C)([CH2]C)[CH2]C | 3.5% | 9.25% | 30.2% | 16.9% | -1.35% | 10.2% |
| CCC(=O)OC1(c2ccccc2)CCN(CCC(=O)c2ccccc2)CC1 | 45.5% | 28.4% | 36.8% | 19.2% | 36.8% | 25.9% |
| CC(=O)Nc1cc(Cl)c([N+](=O)[O-])cc1C | -14.9% | -4.15% | -12.4% | -79.1% | 0.75% | 11.6% |
| COc1ccn(C)c(=O)c1C#N | 3.15% | 0.3% | -6.35% | 5.6% | 2.15% | -2.4% |
| O=c1c2cc(Br)cc(Br)c2nc(CCCl)n1-c1ccc(O)c([N+](=O)[O-])c1 | -2% | 15.8% | -9.95% | 16.3% | -7.5% | -0.8% |
| COc1cc2c(cc1OC)[C@@H]1C(=O)c3ccc4c(c3O[C@@H]1CO2)C[C@H](C(C)C)O4 | -11.2% | -40.2% | -1.45% | -9.25% | -33.6% | 7.2% |
| CCC[CH2][Sn]([CH2]CCC)([O]C(=O)CN)[O]C(=O)CN | 29.9% | 17.9% | 35.4% | 22% | 19.1% | 44.1% |
| Cc1ccc(Oc2ccc3c(c2)CN(C)CC3)cc1 | 93.8% (active) | 90.5% (active) | 96.8% (active) | 74.5% (active) | 96.6% (active) | 95.7% (active) |
| CCOP(=O)(OCC)Oc1ccc(SC)cc1 | -7.85% | -14.3% | -9.65% | -14.9% | 12.9% | -14.8% |
| O=C1NC(=S)NC(=O)C1=Cc1cc2c(cc1[N+](=O)[O-])OCO2 | 0.45% | -4.2% | 4.4% | 15.1% | 7.95% | -7.8% |
| O=C(O)C(O)c1ccc(Cl)cc1 (stereo unspecified) | 17.7% | -0.65% | -14.8% | -15.1% | 16.1% | 11.2% |
| CCC1C(=O)OCC1Cc1cncn1C (stereo unspecified) | -11.3% | -8.4% | -17.9% | 0.55% | -9.95% | -17.9% |
| N#CC(C#N)C1CN2CCC1CC2 (stereo unspecified) | 1.95% | 13.3% | 15.6% | 24.5% | 4.9% | -26.6% |
| N.N.N.N.N.N.[Br-].[Co+3] | -0.9% | 7.7% | -34.2% | 6.3% | -1.2% | 22.6% |
| CCCCOP(=O)(Nc1ccc(Cl)cc1)OCCCC | 99.3% (active) | 99.7% (active) | 99.5% (active) | 99.2% (active) | 99.4% (active) | 99.5% (active) |
| C/C=C/C(=O)O | 4.3% | -4.65% | -24.5% | 10.2% | -0.05% | -9.75% |
| O=P1(Oc2ccccc2)N(CCCl)CCN1c1ccccc1 (stereo unspecified) | -12.2% | -44.8% | 7.15% | 13.2% | 32.1% | -4.65% |
| Clc1ccc(C(c2ccccc2Cl)C(Cl)(Cl)Cl)cc1 (stereo unspecified) | -24.6% | -7.8% | 1.8% | -44.6% | 47.5% | 12.2% |
| CC(=O)C(N)Cc1ccccc1 (stereo unspecified) | 24.4% | 17.2% | 10% | -26.6% | 23.2% | 15.2% |
| CCN=C=NCCCN(C)C | -18.8% | -8.8% | -23.1% | 0.25% | -41.2% | -6.35% |
| NC(N)=NC(N)=Nc1ccc(Cl)cc1 | 0.9% | -2.65% | 3.45% | 2.8% | -1.9% | -1.55% |

| Compound | growth inhibition [1] | growth inhibition [2] | growth inhibition [3] | growth inhibition [4] | growth inhibition [5] | growth inhibition [6] |
| --- | --- | --- | --- | --- | --- | --- |
| CCN(c1ccccc1)P(I)(c1ccccc1)(c1ccccc1)c1ccccc1 | 98.7% (active) | 99.5% (active) | 99.3% (active) | 98.6% (active) | 98.2% (active) | 99% (active) |
| O=C(O)C(Cl)Cl | -1.6% | -29.6% | 4.45% | -10.1% | -1.6% | 9.45% |
| CC(=O)OCC1OC(S[As](C)C)C(OC(C)=O)C(OC(C)=O)C1OC(C)=O (stereo unspecified) | -2.85% | 13.8% | -8.3% | 10.9% | 6.4% | 36.8% |
| O=C/C=C/c1ccco1 | 17.4% | -14.3% | -15.2% | 14.2% | -8.45% | 31.8% |
| CCCC(=O)OC1C(c2ccc(=O)oc2)C2(C)CCC3C(CCC4CC(OC(C)=O)CCC43C)C23OC13 (stereo unspecified) | 1.55% | -16.9% | 1.5% | 9.6% | -5.95% | 0.2% |
| CC1(C)N=C(N/N=C/c2ccccc2)SP1(=O)NNc1ncccn1 (stereo unspecified) | -7.85% | 0.95% | -20.1% | 2.35% | 3.55% | 1.25% |
| O=C(Nc1ccc(N(CCCl)CCCl)cc1)c1ccc([N+](=O)[O-])cc1 | 20.1% | 0.75% | 3% | -23.6% | -1.05% | -2.6% |
| CC1NC(=O)C(NC(=O)c2cnc3ccccc3n2)COC(=O)C(C(C)C)N(C)C(=O)C2CSSCC(C(=O)N(C)C(C(C)C)C(=O)OCC(NC(=O)c3cnc4ccccc4n3)C(=O)NC(C)C(=O)N2C)N(C)C1=O (stereo unspecified) (I: Quinoxaline2carbonyl-SA[NMeC][NMeV] / II: Quinoxaline2carbonyl-SA[NMeC][NMeV]; ester I:1-II:C, I:C-II:1; disulfide I:3-II:3; configuration not given here) | 87.3% (active) | 90.5% (active) | 90% (active) | 86.7% (active) | 88.2% (active) | 89.7% (active) |
| COc1ccc(C(C)(C)CC(C)(C)C)cc1 | 39% | 2.55% | 32.8% | 12.1% | 6.1% | -0.85% |
| CCN1C(=O)C(C)C(=O)N(C)C1=O (stereo unspecified) | -33.6% | 18.7% | 0.9% | -11.4% | 0.1% | 1.8% |
| O=NNc1ncc([N+](=O)[O-])cn1 | -1.05% | 5.35% | -5.9% | -23.4% | -5% | -8.4% |
| COc1ccc2c(c1O)CN1CCc3cc4c(cc3C1C2)OCO4 (stereo unspecified) | 40.5% | 22.1% | 28.6% | 25.9% | 43.2% | 19.9% |
| O=C(O)CCCC(=O)CCCC(=O)O.[Pb] | -20% | -27.3% | -11.7% | -36.1% | 2.05% | -4.1% |
| CCCCCCCNC(c1ccccc1)C(O)c1ccccc1 (stereo unspecified) | 8.4% | 10.4% | 12.1% | -40.2% | 1.55% | -3.05% |
| Nc1ccc(CCC(=O)Nc2ccc(S(=O)(=O)F)cc2)c(Cl)c1 | 82.9% (active) | 84% (active) | 85.3% (active) | 92% (active) | 92% (active) | 96.5% (active) |
| C[C@@H]1C[C@@H](O)[C@]2(O)O[C@@H]3C[C@@]4(C=O)[C@@H](CC[C@@H]5[C@@H]4CC[C@]4(C)[C@@H](C6=CC(=O)OC6)CC[C@]54O)C[C@H]3O[C@@H]2O1 | -7.25% | -16.6% | 27.4% | -4.55% | -15.2% | -96.5% |
| CCOC(=O)C(Cc1ccc(N(CCCl)CCCl)cc1)NC(=O)C(Cc1ccccc1)NC(=O)C(NC(=O)CNC(=O)C1CCCN1)C(C)C (stereo unspecified) (H-PGVF[ξPhe(4-N(CH2CH2Cl)2)]-OEt; configuration not given here) | -4.6% | 11.8% | 20.3% | 3.35% | 6.1% | 29.6% |
| CC1(C(=O)O)OC1c1ccccc1 (stereo unspecified) | 4.2% | 1.2% | 6.85% | -11.7% | 10.2% | -7.7% |
| Cc1cc[n+](C)c(Cc2ccccc2)c1C | -26.7% | -11.1% | -8.9% | -26.1% | -22% | -28.9% |
| O=C1OC[C@@H]2Cc3c([nH]c4ccccc34)[C@@H](c3cc(O)c(O)c(O)c3)N12 | 12.1% | -1.2% | 20.8% | 7.4% | 10.7% | -51.6% |
